# Measurements as given in PubChem BioAssay (NCI).
# About 79,000 compounds went through this panel and 15% of them were active in at least one assay; those are over-represented in the sample as a whole. A number with no mark means an inactive call. The source made the active and inactive calls. Cut-off read from the data, not from the text of the source: active = growth inhibition above about 70%; inactive = the rest.
# Test: NCI Yeast Anticancer Drug Screen. Data for the wt1 strain (AID 149);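 note: 0% = growth of vehicle-treated wt1 cultures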
# Details: S. cerevisiae wt1 strain (SPY 50644) growth inhibition; at 11.0 µM; active compounds read high
# Summary of the method: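 wt1 yeast, compound-treated; % growth inhibition vs vehicle control.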
row,SMILES,growth inhibition
1,COc1ccc(/C=C2\CCc3ccccc3C2=O)cc1OC,-11%
2,CN(NC(=O)/C(=C/C=C/c1ccccc1)NC(=O)c1ccccc1)C1=C(Cl)C(=O)[N+](c2ccccc2)=CC1,15%
3,CCCCOc1ccc(Nc2c3ccccc3nc3ccccc23)cc1,69%
4,Cc1c2ccncc2c(C)c2c1oc1ccccc12,10%
5,CCCC#CCOC(=O)c1cc([N+](=O)[O-])cc([N+](=O)[O-])c1,99% (active)
6,COC1=C(N=[N+]=[N-])C(=O)c2ncccc2C1=O,10%
7,CCN(CC)c1ccc(N=Nc2cc(S(=O)(=O)O)ccc2O)c(O)c1,20%
8,O=C1C(C(O)(C(F)(F)F)C(F)(F)F)CCC1C(O)(C(F)(F)F)C(F)(F)F (configuration not stated),8%
9,CN(C)CCNC(=O)c1cccc2nc3c(ccc4ccccc43)nc12,2%
10,CC1=Cc2ccc(C)cc2C(=O)C1=O,41%
11,C=Cc1c(C)c(O)cc2c1-c1ccc(O)c(C)c1CC2,-11%
12,C[n+]1c(-c2ccc(NC(=O)c3ccc(C(=O)Nc4ccc(-c5cn6ccccc6[n+]5C)cc4)cc3)cc2)cn2ccccc21,13%
13,CNC(=O)OCc1c(COC(=O)NC)c(C)n(-c2ccc(Cl)c(Cl)c2)c1C,-54%

# Same assay, conditions: S. cerevisiae wt1 strain (SPY 50644) growth inhibition; at 33.0 µM; active compounds read high
row,SMILES,growth inhibition
1,COc1ccc(/C=C2\CCc3ccccc3C2=O)cc1OC,24%
2,CN(NC(=O)/C(=C/C=C/c1ccccc1)NC(=O)c1ccccc1)C1=C(Cl)C(=O)[N+](c2ccccc2)=CC1,38%
3,CCCCOc1ccc(Nc2c3ccccc3nc3ccccc23)cc1,98% (active)
4,Cc1c2ccncc2c(C)c2c1oc1ccccc12,89% (active)
5,CCCC#CCOC(=O)c1cc([N+](=O)[O-])cc([N+](=O)[O-])c1,99% (active)
6,COC1=C(N=[N+]=[N-])C(=O)c2ncccc2C1=O,52%
7,CCN(CC)c1ccc(N=Nc2cc(S(=O)(=O)O)ccc2O)c(O)c1,29%
8,O=C1C(C(O)(C(F)(F)F)C(F)(F)F)CCC1C(O)(C(F)(F)F)C(F)(F)F (configuration not stated),19%
9,CN(C)CCNC(=O)c1cccc2nc3c(ccc4ccccc43)nc12,17%
10,CC1=Cc2ccc(C)cc2C(=O)C1=O,99% (active)
11,C=Cc1c(C)c(O)cc2c1-c1ccc(O)c(C)c1CC2,98% (active)
12,C[n+]1c(-c2ccc(NC(=O)c3ccc(C(=O)Nc4ccc(-c5cn6ccccc6[n+]5C)cc4)cc3)cc2)cn2ccccc21,70% (active)
13,CNC(=O)OCc1c(COC(=O)NC)c(C)n(-c2ccc(Cl)c(Cl)c2)c1C,97% (active)

# Same assay, conditions: S. cerevisiae wt1 strain (SPY 50644) growth inhibition; at 100.0 µM; active compounds read high
row,SMILES,growth inhibition
1,COc1ccc(/C=C2\CCc3ccccc3C2=O)cc1OC,88% (active)
2,CN(NC(=O)/C(=C/C=C/c1ccccc1)NC(=O)c1ccccc1)C1=C(Cl)C(=O)[N+](c2ccccc2)=CC1,40%
3,CCCCOc1ccc(Nc2c3ccccc3nc3ccccc23)cc1,83% (active)
4,Cc1c2ccncc2c(C)c2c1oc1ccccc12,97% (active)
5,CCCC#CCOC(=O)c1cc([N+](=O)[O-])cc([N+](=O)[O-])c1,99% (active)
6,COC1=C(N=[N+]=[N-])C(=O)c2ncccc2C1=O,92% (active)
7,CCN(CC)c1ccc(N=Nc2cc(S(=O)(=O)O)ccc2O)c(O)c1,51%
8,O=C1C(C(O)(C(F)(F)F)C(F)(F)F)CCC1C(O)(C(F)(F)F)C(F)(F)F (configuration not stated),33%
9,CN(C)CCNC(=O)c1cccc2nc3c(ccc4ccccc43)nc12,85% (active)
10,CC1=Cc2ccc(C)cc2C(=O)C1=O,99% (active)
11,C=Cc1c(C)c(O)cc2c1-c1ccc(O)c(C)c1CC2,98% (active)
12,C[n+]1c(-c2ccc(NC(=O)c3ccc(C(=O)Nc4ccc(-c5cn6ccccc6[n+]5C)cc4)cc3)cc2)cn2ccccc21,92% (active)
13,CNC(=O)OCc1c(COC(=O)NC)c(C)n(-c2ccc(Cl)c(Cl)c2)c1C,99% (active)

# Test: NCI Yeast Anticancer Drug Screen. Data for the rad50EPP+ strain (AID 151);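 note: 0% = growth of vehicle-treated control cultures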
# Details: S. cerevisiae rad50 mutant strain, at 1.2 µM, active compounds read high
# Summary of the method: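 One strain with a rad50 alteration (rad50EPP+) was compound-treated, its growth then compared to that of vehicle controls.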
row,SMILES,growth inhibition
1,O=Cc1ccccc1B(O)O,43%
2,O=C(O)[C@H]1[C@@H](C2CCCCC2)O[C@@H](C2CCCCC2)O[C@H]1C(F)(F)F,-4%
3,N#C/C(=C1C=C/C(=N\O)C(Cl)=C\1)c1ccccc1,2%
4,Nc1nc(Nc2ccccc2)nc(Nc2ccccc2)n1,1%
5,COc1ccc(/C=C2\S/C(=N/Nc3nc(-c4ccccc4)cs3)NC2=O)cc1OC,29%
6,CC(O)CN1C(=O)c2cccc3cc([N+](=O)[O-])cc(c23)C1=O (configuration not stated),10%
7,Cn1c(COc2ccc(/C=N/NC(=O)CCC(=O)N/N=C/c3ccc(OCc4c[n+]5ccccc5n4C)cc3)cc2)c[n+]2ccccc12,-4%
8,O=S(=O)(CCC[C@H]1[C@@H](CCOCc2ccccc2)C2CCCN1O2)c1ccccc1 (some centres not stated),0%
9,CCC(C)/C(C)=N/NC(N)=O (configuration not stated),-5%
10,Nc1c([N+](=O)[O-])cc2c3c(cccc13)CC2,10%
11,NCC(O)CSCc1ccc(Cl)cc1 (configuration not stated),-3%
12,[O-]c1c2cc(-[n+]3c(-c4ccccc4)cc(-c4ccccc4)cc3-c3ccccc3)cc1COCCOCCOCCOCCOC2,-1%
13,C[Si](C)(C)Cc1ccccc1C(=O)O,-2%
